In ChEMBL document CHEMBL1961873, “Compounds: GSK PKIS; Assays: Nanosyn kinase panel” (2012):

Columns and labels:
[1] = target: Tyrosine-protein kinase CSK (Homo sapiens) (UniProt P41240); conditions: at 1 µM;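 note: each value is an averaged inhibition reading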
[2] = target: T1, Discoidin domain-containing receptor 2 (Homo sapiens) (UniProt Q16832); conditions: at 0.1 µM
T1 sequence (whole entry): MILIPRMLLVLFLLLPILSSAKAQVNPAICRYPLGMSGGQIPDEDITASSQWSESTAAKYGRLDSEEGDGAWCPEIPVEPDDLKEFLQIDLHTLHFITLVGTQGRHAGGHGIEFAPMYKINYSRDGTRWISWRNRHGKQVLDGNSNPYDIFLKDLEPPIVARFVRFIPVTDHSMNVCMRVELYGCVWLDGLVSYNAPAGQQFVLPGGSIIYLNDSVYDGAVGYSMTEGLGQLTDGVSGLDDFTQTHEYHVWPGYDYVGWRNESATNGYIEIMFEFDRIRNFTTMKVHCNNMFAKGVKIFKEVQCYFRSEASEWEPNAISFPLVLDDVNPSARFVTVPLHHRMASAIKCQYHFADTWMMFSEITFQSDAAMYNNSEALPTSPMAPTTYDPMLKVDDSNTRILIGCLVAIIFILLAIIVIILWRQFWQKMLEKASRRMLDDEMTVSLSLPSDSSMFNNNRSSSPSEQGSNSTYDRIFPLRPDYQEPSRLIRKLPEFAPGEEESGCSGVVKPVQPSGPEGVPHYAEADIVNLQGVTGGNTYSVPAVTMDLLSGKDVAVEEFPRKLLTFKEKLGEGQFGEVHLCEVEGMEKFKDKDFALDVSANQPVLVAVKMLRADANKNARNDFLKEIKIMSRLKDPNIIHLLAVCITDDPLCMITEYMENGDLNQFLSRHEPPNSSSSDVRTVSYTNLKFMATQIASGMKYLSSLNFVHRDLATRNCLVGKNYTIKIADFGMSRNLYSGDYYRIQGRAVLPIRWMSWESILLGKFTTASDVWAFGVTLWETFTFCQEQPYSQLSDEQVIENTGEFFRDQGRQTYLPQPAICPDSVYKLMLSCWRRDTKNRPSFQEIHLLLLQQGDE

[3] = target: T1, Discoidin domain-containing receptor 2 (Homo sapiens); conditions: at 1 µM
[4] = target: Epidermal growth factor receptor (Homo sapiens) (UniProt P00533); conditions: at 0.1 µM
[5] = target: Epidermal growth factor receptor (Homo sapiens) (UniProt P00533); conditions: at 1 µM
[6] = test system: Epidermal growth factor receptor (Homo sapiens), P00533 [L858R]; conditions: at 0.1 µM
[7] = test system: Epidermal growth factor receptor (Homo sapiens), P00533 [L858R]; conditions: at 1 µM
[8] = test system: Epidermal growth factor receptor (Homo sapiens), P00533 [L861Q]; conditions: at 0.1 µM
[9] = test system: Epidermal growth factor receptor (Homo sapiens), P00533 [L861Q]; conditions: at 1 µM
[10] = test system: Epidermal growth factor receptor (Homo sapiens), P00533 [T790M]; conditions: at 0.1 µM
[11] = test system: Epidermal growth factor receptor (Homo sapiens), P00533 [T790M]; conditions: at 1 µM
[12] = test system: Epidermal growth factor receptor (Homo sapiens), P00533 [L858R,T790M]; conditions: at 0.1 µM
[13] = test system: Epidermal growth factor receptor (Homo sapiens), P00533 [L858R,T790M]; conditions: at 1 µM
[14] = target: Ephrin type-A receptor 2 (Homo sapiens) (UniProt P29317); conditions: at 0.1 µM
[15] = target: Ephrin type-A receptor 2 (Homo sapiens) (UniProt P29317); conditions: at 1 µM
[16] = target: T2, Ephrin type-A receptor 3 (Homo sapiens) (UniProt P29320); conditions: at 0.1 µM
T2 sequence (whole entry): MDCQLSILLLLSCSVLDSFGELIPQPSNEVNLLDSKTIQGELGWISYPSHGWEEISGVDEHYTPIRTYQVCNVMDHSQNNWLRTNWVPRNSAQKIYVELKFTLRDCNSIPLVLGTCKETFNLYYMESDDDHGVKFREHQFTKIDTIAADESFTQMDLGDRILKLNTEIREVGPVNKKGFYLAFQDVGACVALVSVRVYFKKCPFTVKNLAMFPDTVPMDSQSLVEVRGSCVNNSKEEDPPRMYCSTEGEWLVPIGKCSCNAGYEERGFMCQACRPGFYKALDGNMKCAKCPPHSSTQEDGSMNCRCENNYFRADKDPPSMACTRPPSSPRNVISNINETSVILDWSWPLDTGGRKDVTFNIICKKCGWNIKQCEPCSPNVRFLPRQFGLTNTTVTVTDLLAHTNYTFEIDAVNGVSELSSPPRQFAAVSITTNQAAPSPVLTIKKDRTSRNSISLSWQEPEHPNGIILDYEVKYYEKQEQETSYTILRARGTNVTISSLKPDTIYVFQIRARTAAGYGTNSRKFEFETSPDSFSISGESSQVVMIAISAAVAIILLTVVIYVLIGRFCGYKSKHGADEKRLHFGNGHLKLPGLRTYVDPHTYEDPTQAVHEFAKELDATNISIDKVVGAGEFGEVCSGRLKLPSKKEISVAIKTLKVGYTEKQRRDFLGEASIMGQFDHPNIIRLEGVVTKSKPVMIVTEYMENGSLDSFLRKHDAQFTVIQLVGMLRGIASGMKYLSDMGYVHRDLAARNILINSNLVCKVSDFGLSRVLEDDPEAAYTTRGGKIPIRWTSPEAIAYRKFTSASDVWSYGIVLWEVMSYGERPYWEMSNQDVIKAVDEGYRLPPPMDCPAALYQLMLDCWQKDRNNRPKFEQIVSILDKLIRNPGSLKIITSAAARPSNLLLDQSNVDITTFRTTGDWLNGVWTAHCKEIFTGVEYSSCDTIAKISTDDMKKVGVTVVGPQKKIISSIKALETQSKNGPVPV

[17] = target: T2, Ephrin type-A receptor 3 (Homo sapiens); conditions: at 1 µM
[18] = target: Ephrin type-A receptor 4 (Homo sapiens) (UniProt P54764); conditions: at 0.1 µM
[19] = target: Ephrin type-A receptor 4 (Homo sapiens) (UniProt P54764); conditions: at 1 µM
[20] = target: T3, Ephrin type-B receptor 2 (Homo sapiens) (UniProt P29323); conditions: at 0.1 µM;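 note: reported as mean inhibition of EPHB2, from the GSK PKIS dataset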
T3 sequence (whole entry): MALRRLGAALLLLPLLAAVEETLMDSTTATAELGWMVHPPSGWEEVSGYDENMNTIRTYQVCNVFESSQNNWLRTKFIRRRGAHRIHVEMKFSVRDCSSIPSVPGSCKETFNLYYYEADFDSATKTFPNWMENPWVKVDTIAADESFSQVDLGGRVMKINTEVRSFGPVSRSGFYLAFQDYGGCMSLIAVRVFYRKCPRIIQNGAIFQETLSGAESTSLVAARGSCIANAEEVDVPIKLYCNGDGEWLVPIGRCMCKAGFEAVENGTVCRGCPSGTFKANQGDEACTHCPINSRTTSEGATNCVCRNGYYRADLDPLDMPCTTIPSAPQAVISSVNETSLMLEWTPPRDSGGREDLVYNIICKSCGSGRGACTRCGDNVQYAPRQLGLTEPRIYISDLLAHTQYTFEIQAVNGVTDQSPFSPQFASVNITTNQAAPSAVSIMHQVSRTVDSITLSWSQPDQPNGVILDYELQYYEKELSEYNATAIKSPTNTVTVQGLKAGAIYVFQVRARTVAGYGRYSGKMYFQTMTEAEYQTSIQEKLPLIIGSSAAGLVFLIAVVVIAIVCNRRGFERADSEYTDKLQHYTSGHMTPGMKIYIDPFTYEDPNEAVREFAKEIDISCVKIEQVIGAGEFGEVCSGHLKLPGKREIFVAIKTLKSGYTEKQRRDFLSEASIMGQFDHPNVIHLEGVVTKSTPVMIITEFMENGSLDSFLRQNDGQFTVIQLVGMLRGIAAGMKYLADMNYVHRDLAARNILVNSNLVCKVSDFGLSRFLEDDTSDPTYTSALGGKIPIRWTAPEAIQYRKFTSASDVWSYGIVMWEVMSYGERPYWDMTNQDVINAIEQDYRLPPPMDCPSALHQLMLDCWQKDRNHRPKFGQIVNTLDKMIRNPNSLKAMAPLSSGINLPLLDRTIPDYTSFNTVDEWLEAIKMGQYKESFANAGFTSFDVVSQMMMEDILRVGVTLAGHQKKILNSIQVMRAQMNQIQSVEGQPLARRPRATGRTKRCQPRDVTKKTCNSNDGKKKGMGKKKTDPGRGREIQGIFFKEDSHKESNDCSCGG

Tyrosine-protein kinase CSK (Homo sapiens), sequence (P41240 2-450 limits assumed): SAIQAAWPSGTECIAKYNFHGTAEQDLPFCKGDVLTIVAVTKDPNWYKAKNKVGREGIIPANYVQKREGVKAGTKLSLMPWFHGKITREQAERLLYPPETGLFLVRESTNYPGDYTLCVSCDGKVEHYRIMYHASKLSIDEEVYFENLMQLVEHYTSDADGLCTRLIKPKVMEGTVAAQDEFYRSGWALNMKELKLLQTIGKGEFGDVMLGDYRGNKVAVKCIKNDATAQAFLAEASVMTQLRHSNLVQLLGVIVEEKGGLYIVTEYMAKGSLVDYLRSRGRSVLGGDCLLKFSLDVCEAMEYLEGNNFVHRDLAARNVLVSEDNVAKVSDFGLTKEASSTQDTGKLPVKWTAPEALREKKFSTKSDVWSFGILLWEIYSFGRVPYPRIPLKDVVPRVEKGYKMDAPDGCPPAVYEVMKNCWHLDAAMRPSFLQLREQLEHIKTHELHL
Epidermal growth factor receptor (Homo sapiens), P00533 [T790M], sequence (P00533 whole entry T790M): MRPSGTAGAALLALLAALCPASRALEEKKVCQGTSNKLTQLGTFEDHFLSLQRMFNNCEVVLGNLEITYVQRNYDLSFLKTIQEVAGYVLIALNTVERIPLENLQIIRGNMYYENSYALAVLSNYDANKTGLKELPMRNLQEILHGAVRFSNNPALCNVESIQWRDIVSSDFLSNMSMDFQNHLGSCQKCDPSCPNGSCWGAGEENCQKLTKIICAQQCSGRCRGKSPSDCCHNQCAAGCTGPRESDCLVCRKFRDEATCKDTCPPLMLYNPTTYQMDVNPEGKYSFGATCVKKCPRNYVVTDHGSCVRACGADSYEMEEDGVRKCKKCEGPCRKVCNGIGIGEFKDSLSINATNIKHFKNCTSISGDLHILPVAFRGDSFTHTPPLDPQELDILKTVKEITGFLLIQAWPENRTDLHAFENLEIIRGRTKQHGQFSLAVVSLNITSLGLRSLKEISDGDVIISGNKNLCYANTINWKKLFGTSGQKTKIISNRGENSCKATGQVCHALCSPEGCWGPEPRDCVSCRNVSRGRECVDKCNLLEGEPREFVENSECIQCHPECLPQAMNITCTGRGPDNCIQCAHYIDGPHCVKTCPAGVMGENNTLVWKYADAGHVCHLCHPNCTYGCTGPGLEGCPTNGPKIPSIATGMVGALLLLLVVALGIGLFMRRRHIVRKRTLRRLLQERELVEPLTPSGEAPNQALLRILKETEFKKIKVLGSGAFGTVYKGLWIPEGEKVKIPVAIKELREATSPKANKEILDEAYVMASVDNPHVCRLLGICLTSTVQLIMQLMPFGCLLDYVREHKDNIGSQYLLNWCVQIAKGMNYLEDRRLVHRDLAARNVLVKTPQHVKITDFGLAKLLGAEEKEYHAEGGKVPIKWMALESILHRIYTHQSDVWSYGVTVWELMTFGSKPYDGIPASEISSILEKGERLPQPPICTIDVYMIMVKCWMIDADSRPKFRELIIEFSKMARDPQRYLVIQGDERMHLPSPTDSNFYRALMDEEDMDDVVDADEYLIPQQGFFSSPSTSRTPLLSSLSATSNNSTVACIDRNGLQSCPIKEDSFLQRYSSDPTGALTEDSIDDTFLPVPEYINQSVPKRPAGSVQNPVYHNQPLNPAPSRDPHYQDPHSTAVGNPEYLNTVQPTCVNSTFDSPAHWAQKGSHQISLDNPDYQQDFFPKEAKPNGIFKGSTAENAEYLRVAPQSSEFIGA
Epidermal growth factor receptor (Homo sapiens), P00533 [L861Q], sequence (P00533 whole entry L861Q): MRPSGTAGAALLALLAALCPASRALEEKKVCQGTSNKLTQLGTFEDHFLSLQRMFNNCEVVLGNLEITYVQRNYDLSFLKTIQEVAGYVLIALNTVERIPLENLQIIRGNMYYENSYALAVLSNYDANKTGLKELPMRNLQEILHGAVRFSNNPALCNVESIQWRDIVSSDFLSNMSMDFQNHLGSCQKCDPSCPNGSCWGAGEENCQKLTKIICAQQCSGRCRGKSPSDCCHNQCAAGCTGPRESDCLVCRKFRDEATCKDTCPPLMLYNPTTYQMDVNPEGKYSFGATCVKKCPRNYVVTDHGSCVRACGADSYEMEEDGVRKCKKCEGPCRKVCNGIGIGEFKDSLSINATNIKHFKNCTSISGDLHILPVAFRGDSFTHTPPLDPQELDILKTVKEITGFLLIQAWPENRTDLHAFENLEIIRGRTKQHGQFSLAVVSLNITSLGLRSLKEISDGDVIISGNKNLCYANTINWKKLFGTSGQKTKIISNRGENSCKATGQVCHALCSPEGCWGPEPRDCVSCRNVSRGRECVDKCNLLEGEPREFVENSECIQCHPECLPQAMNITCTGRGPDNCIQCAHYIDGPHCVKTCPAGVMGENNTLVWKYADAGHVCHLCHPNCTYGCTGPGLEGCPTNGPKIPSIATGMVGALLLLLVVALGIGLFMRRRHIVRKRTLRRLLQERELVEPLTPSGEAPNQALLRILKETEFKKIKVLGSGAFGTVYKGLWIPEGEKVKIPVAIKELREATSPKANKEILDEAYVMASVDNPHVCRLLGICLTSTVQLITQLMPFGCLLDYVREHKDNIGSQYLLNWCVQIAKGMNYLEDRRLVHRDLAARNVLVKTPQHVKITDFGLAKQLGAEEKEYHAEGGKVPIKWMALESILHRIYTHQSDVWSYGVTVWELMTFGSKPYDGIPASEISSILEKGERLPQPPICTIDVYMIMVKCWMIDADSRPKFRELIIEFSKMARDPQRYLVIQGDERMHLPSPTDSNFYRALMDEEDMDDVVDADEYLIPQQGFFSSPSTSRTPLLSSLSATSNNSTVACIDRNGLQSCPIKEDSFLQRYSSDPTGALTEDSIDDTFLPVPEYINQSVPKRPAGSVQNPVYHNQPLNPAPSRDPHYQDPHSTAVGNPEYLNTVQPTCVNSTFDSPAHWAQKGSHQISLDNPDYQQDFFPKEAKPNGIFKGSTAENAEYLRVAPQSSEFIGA
Epidermal growth factor receptor (Homo sapiens), P00533 [L858R], sequence (P00533 whole entry L858R): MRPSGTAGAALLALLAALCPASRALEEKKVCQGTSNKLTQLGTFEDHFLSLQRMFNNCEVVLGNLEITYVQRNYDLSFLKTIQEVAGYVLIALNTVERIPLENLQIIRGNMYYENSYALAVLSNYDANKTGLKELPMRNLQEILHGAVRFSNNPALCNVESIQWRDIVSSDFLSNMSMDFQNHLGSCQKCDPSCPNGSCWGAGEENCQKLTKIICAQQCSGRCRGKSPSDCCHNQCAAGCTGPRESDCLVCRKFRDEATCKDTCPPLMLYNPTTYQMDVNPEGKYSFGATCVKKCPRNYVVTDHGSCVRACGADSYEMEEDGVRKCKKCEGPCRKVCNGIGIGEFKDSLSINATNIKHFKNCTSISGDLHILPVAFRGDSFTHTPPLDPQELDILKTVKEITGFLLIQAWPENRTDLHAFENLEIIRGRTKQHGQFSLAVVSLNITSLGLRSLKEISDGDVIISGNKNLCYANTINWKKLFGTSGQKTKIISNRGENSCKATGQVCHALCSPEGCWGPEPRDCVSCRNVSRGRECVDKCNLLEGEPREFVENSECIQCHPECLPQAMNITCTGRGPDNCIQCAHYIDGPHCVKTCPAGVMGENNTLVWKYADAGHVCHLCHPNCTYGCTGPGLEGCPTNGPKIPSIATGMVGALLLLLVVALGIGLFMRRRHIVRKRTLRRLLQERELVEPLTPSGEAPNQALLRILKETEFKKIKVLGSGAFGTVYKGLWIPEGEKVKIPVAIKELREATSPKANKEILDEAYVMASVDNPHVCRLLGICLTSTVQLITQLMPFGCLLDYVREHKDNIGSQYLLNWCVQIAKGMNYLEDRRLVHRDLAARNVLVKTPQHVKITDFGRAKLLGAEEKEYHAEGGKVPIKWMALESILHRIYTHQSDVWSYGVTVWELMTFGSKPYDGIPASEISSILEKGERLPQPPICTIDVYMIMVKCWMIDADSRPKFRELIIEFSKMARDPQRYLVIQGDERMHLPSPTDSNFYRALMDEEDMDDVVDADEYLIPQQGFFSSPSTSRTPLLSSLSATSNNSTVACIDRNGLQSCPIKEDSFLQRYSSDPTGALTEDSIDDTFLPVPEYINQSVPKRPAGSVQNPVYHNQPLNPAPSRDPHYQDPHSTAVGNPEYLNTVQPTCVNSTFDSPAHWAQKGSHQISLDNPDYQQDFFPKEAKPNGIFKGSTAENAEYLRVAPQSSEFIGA
Ephrin type-A receptor 4 (Homo sapiens), sequence (P54764 whole entry): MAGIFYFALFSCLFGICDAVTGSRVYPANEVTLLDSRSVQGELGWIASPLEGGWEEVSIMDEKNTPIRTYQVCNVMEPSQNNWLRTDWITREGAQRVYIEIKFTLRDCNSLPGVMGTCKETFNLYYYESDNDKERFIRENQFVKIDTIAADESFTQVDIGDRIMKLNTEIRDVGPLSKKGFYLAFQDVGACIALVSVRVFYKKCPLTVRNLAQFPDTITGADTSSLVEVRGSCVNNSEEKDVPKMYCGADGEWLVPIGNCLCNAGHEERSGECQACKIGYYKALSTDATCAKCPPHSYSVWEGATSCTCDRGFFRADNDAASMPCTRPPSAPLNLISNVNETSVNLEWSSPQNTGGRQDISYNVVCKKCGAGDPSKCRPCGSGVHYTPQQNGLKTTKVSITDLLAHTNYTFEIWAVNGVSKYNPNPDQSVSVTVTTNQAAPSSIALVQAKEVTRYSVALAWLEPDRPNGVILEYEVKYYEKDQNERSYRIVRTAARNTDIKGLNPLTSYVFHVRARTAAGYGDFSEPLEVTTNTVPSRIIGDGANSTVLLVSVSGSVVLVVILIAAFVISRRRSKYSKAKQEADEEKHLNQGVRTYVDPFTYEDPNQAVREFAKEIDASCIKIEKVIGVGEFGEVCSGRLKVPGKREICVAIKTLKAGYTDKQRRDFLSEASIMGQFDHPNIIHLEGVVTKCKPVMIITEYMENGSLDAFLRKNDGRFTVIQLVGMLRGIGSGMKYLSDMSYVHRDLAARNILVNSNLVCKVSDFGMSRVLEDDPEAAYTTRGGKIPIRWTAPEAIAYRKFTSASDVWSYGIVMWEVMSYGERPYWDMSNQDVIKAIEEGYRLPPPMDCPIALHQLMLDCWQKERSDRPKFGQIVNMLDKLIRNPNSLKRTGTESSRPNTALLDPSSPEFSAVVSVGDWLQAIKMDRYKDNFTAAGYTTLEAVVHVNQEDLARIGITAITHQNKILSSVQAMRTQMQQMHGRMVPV

Compound | inhibition [1] [%] | inhibition [2] [%] | inhibition [3] [%] | inhibition [4] [%] | inhibition [5] [%] | inhibition [6] [%] | inhibition [7] [%] | inhibition [8] [%] | inhibition [9] [%] | inhibition [10] [%] | inhibition [11] [%] | inhibition [12] [%] | inhibition [13] [%] | inhibition [14] [%] | inhibition [15] [%] | inhibition [16] [%] | inhibition [17] [%] | inhibition [18] [%] | inhibition [19] [%] | inhibition [20] [%]
COc1cccc(-n2ncc3c(N/N=C/c4cccc(F)c4)ncnc32)c1 | 4.81 | 1.22 | 2.49 | 0.53 | 8.49 | 6.62 | 37.9 | 2.52 | 7.42 | -0.78 | 0.45 | -0.32 | 2.54 | -6.37 | -5.64 | -1.03 | -0.95 | 4.81 | 2.57 | 3.17
Nc1ncnc2occ(-c3ccc(NC(=O)Nc4cccc(C(F)(F)F)c4)cc3)c12 | 44.4 | 64 | 79.2 | 1.36 | 7.97 | 3.92 | 6.22 | 2.76 | 3.15 | 2.8 | 4.59 | 0.78 | 5.43 | 17.2 | 85 | 18.4 | 50.6 | 46.8 | 78.3 | 74.1
CCn1c(-c2nonc2N)nc2c(C#CC(C)(C)O)nc(CN3CCCC3)cc21 | -4.12 | 1.3 | 5.64 | 1.34 | 1.12 | -0.22 | -1.48 | -1.77 | -4.01 | -2.21 | -1.46 | -1.08 | 0.28 | -1.52 | -2.75 | -2.69 | 1.11 | -7.89 | -5.06 | -4.91
CCCN1CCC(Oc2cc(Nc3nc(Nc4cccc(F)c4C(N)=O)c4cc[nH]c4n3)c(OC)cc2Cl)CC1 | 0.71 | 5.18 | 9.57 | 1.11 | 2.64 | 1.86 | 1.31 | 1.13 | 0.75 | -0.41 | -0.49 | -2.63 | 2.79 | -1.48 | 0.75 | -0.71 | 2.51 | 3.96 | 9.42 | 5.31
CCCN1CCC=C(c2ccc(Nc3nc(Nc4ccccc4C(N)=O)c4cc[nH]c4n3)c(C)c2)C1 | 1.79 | 1.12 | 3.26 | 3.3 | 8.18 | 0.06 | 9.35 | 1.44 | 6.61 | 2.92 | 25.1 | 7.32 | 51.6 | 1.69 | -0.07 | 3.53 | 2.81 | 5.85 | 10.8 | 8.59
COc1cc2ncn(-c3cc(O[C@@H](C)c4ccccc4Cl)c(C(N)=O)s3)c2cc1OC | 5.68 | 1.33 | 1.58 | 0.08 | 7.32 | 5.96 | 26.9 | 3.26 | 7.73 | 1.35 | 2.06 | 1.8 | 5.2 | 1.55 | 1.17 | 1.7 | 6.21 | 6.22 | 14.2 | 7.76
CCn1c(-c2nonc2N)nc2c(C#CC(C)(C)O)nc(OC[C@@H](N)c3ccccc3)cc21 | -2.13 | 4.51 | 12.2 | 0.44 | 3.81 | -1.04 | -2.49 | -1.53 | -1.51 | -1.77 | -1.79 | -0.23 | 0.54 | -1.19 | 0.2 | -1.62 | 7.71 | -5.47 | 6.31 | 5
COc1ccc(-c2coc3ncnc(N)c23)cc1 | 0.88 | 2.79 | 2.69 | -0.38 | 2.37 | 1.46 | 1.48 | 1.51 | -0.75 | 1.2 | -0.41 | 3.68 | 1.07 | 1.21 | 1.62 | 2.58 | 3.4 | 7.51 | 3.15 | 4.53
CC1=C(C(=O)Nc2ccc3[nH]ncc3c2)C(c2ccc(F)cc2)NC(=O)N1 (stereo not given) | 1.35 | 0.44 | 0.08 | -0.6 | 1.27 | 3.85 | 4.77 | 2.31 | 1.33 | 0.71 | 0.87 | -2.35 | -1.39 | -2.91 | -2.18 | 2.51 | 2.14 | 4.19 | 4.52 | 2.76
[O-][S+]1CCN(Cc2ccc(-c3ccc4ncnc(Nc5ccc(OCc6ccccc6)c(F)c5)c4c3)o2)CC1 | -3.52 | 0.34 | 0.62 | 84.1 | 90.7 | 42.6 | 84.9 | 39.7 | 68.6 | 4.05 | 10.7 | 3.03 | 0.99 | 0.8 | -0.21 | 4.64 | 4.32 | 4.58 | -1.51 | 4.14
NS(=O)(=O)c1ccc(N/N=C2\C(=O)Nc3ccc(C(=O)NCCc4c[nH]cn4)cc32)cc1 | 9.56 | 1.41 | 5.19 | 2 | 4.43 | 5.09 | 5.32 | 3.18 | 3.48 | 2.7 | 1.79 | 3.11 | 5.71 | 1.93 | 1.88 | 7.18 | 8.06 | 10.7 | 16.3 | 11.4
CS(=O)(=O)CCNCc1ccc(-c2ccc3ncnc(Nc4ccc(OCc5cccc(F)c5)c(C(F)(F)F)c4)c3c2)o1 | 2.03 | 1.18 | 0.88 | 12.8 | 65.9 | 6.6 | 46.2 | 20.6 | 40.8 | 2.44 | 3.43 | -0.63 | -1.62 | 0.17 | 1.21 | 3.24 | 1.95 | 8.08 | 6.97 | 4.21
CC1=C(C(=O)Nc2ccc3[nH]ncc3c2)C(c2ccc3ccccc3c2)CC(=O)N1 (stereo not given) | 8.49 | 1.3 | 0.24 | 1.29 | 5.76 | 3.81 | 6.61 | 2.89 | 1.33 | 1.06 | 3.65 | 4.92 | 23.5 | -0.93 | 0.37 | 3.77 | 6.3 | 6.86 | 10.2 | 7.74
